Measured values published in PubChem BioAssay.
Activity calls are given as the source filed them. No rule for the calls is given here.

molecular target: Pantothenate synthetase (Mycobacterium tuberculosis (strain ATCC 25618 / H37Rv)) (UniProt P9WIL5); experiment: Coupled enzyme confirmation of inhibitors against recombinant Mtb PanC (AID 375); settings: coupled enzyme assay; at 10 µM, stronger effect = higher value;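 also: 0% = full reaction with vehicle and 100% = no enzyme background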
Sequence (P9WIL5 whole entry, looked up): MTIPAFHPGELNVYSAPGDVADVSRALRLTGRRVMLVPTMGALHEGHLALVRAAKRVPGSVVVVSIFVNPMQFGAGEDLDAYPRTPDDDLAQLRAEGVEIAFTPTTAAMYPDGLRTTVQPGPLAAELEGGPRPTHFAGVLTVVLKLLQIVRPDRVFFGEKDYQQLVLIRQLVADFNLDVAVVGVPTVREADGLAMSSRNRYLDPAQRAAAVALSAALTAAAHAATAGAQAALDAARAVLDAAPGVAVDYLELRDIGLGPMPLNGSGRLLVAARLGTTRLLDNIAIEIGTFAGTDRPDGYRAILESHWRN

Row | SMILES | inhibition
1 | Cc1ccc(N=C2NC(=O)CS2)c(C)c1 | 0% (inactive)
2 | Cc1ccc2c(c1)-c1c(cnn1CC(=O)NC(C)CCc1ccco1)CO2 (stereo not given) | 0% (inactive)
3 | CC1(C)O[C@@H]2C[C@H]3[C@@H]4C[C@H](F)C5=CC(=O)C=C[C@]5(C)[C@@]4(F)[C@@H](O)C[C@]3(C)[C@]2(C(=O)CO)O1 | 1% (inactive)
4 | CCCC(CCC)C(=O)NCCN1CCOCC1 | 0% (inactive)
5 | COC(=O)CCCCCNc1ccc(C(=O)OC)cc1N | 0% (inactive)
6 | COc1cc(C2C(C#N)=C(N)OC3=C2C(=O)CCC3)ccc1OC(=O)N1CCOCC1 (stereo not given) | 0% (inactive)
7 | Cc1cc(OCC(O)CN2CCN(CCO)CC2)ccc1C(C)C (stereo not given) | 8% (inactive)
8 | CCCCc1cc(=O)oc2c(CN3CCCC3)c(O)c(Cl)cc12 | 7% (inactive)
9 | CCc1cc(C)cc(OCCNC(=O)c2ncn[nH]2)c1 | 7% (inactive)
10 | CCC(CO)Nc1ncnc2c1cnn2-c1ccc(Cl)cc1 (stereo not given) | 6% (inactive)
11 | CO[C@H]1C[C@@H]2CC[C@@H](C)[C@@](O)(O2)C(=O)C(=O)N2CCCC[C@H]2C(=O)O[C@H]([C@H](C)C[C@@H]2CC[C@@H](O)[C@H](OC)C2)CC(=O)[C@H](C)C=C(C)[C@@H](O)[C@@H](OC)C(=O)[C@H](C)C[C@H](C)C=CC=CC=C1C | 0% (inactive)
12 | CCOC(=O)CNC(=O)Cn1cnc2c(nnn2-c2cccc(Cl)c2)c1=O | 0% (inactive)
13 | Cn1c(=O)c2c(nc(SCC(=O)N3CCCc4ccccc43)n2C)n(C)c1=O | 1% (inactive)
14 | CC(=O)Nc1ccc(NS(=O)(=O)c2ccc(Cl)c(C(=O)O)c2)cc1 | 1% (inactive)
15 | O=C(Nc1ccccc1)N(CCN1CCOCC1)Cc1ccccc1F | 0% (inactive)
16 | Cc1c(C#N)c2ncnc(-c3ccccc3)c2n1-c1ccccc1 | 0% (inactive)
17 | CCOc1ccccc1NC(=O)CN(C)S(=O)(=O)c1cccc2nsnc12 | 11% (inactive)
18 | Cc1cc(C)c2c(N)c(C(=O)c3ccccc3)oc2n1 | 0% (inactive)
19 | CNC(=O)Nc1cccc(C(F)(F)F)c1 | 0% (inactive)
20 | Cc1cccc2sc(NC(=O)CN(C)S(=O)(=O)c3cccs3)nc12 | 2% (inactive)

Row | SMILES | inhibition
21 | Cc1cc(C)n(CC(=O)n2c3c(c4ccccc42)CCCC3)n1 | 2% (inactive)
22 | CC(=O)NC(CCS(C)(=O)=O)C(=O)Nc1cccc(C)c1C (stereo not given) | 0% (inactive)
23 | O=C(CSc1nc2c(c(=O)n1-c1ccc(F)cc1)SCC2)NCC1CCCO1 (stereo not given) | 6% (inactive)
24 | Cc1c(C(=O)NCc2cccnc2)sc2ncn(CC(=O)N3CCCCC3C)c(=O)c12 (stereo not given) | 0% (inactive)
25 | O=C1c2ccccc2C(O)(Cc2ccccc2)N1Cc1ccco1 (stereo not given) | 2% (inactive)
26 | O=C1CCc2nc3sc4c(c3c(=O)n2N1)CCCC4 | 0% (inactive)
27 | Cc1cccc(N(CC(N)=O)S(C)(=O)=O)c1C | 0% (inactive)
28 | N#Cc1c(/N=C/c2ccco2)sc2c1CCC2 | 0% (inactive)
29 | C=CCn1c(=O)c2ccccc2n2c(SCC(=O)Nc3cc(C)on3)nnc12 | 0% (inactive)
30 | Cc1ccc(-n2ncc3c(=O)n(CC(=O)NC4CCCCC4)cnc32)cc1C | 12% (inactive)
31 | Cc1ccc(C2Nc3ccccc3-c3nc4ccccc4n32)o1 (stereo not given) | 0% (inactive)
32 | CCOC(=O)C1=C(C)N=C2SC(C)C(=O)N2C1c1cccc(F)c1 (stereo not given) | 0% (inactive)
33 | CN(C)[C@@H]1C(=O)C(C(N)=O)=C(O)[C@@]2(O)C(=O)C3=C(O)c4c(O)ccc(Cl)c4[C@@H](O)[C@H]3C[C@@H]12 | 0% (inactive)
34 | C1=Nc2c(NCc3ccccc3)ncnc2Oc2ccccc21 | 0% (inactive)
35 | CCC1=C(C(=O)OC)C(c2cc(OC)ccc2OC)C(C#N)=C(N)O1 (stereo not given) | 8% (inactive)
36 | Cc1nnc(SCC(=O)Nc2c(Cl)cccc2Cl)[nH]c1=O | 0% (inactive)
37 | CCCCn1c(CN2CCN(c3ccc(F)cc3)CC2)nc2c1c(=O)n(C)c(=O)n2C | 2% (inactive)
38 | CC(=O)CCc1ccc(OCCCCn2cncn2)cc1 | 0% (inactive)
39 | CC(=O)O[C@]1(C(C)=O)CC[C@H]2[C@@H]3C=C(C)C4=CC(=O)CC[C@]4(C)[C@H]3CC[C@@]21C | 0% (inactive)
40 | O=C(CSCc1cccs1)N1CCCC1 | 3% (inactive)
